# Reference: PubChem BioAssay (Tox21)
# Inconclusive results are not listed. A call without a number means that no potency is given here. Active and inactive are the calls of the source. Unless noted, calls follow the shape of the dose curve; as a rule, active = well fitted curve in the direction sought with a large enough effect in the repeat runs; inconclusive = weak or mixed curves; inactive = no such curve, though single readings can be large; an effect the other way counts as inactive or inconclusive.
# How the values were obtained:
# [1] = target: Acetylcholinesterase (Homo sapiens) (UniProt P22303); assay: Acetylcholinesterase (AChE) small molecule antagonists: enzyme-based qHTS assay (AID 1347397; calls by dose curve; also: nearly all actives have a fitted effect of over 55% in size); conditions: Potency: AChE enzyme activity inhibition
# Sequence of Acetylcholinesterase (Homo sapiens) (P22303 whole entry, looked up): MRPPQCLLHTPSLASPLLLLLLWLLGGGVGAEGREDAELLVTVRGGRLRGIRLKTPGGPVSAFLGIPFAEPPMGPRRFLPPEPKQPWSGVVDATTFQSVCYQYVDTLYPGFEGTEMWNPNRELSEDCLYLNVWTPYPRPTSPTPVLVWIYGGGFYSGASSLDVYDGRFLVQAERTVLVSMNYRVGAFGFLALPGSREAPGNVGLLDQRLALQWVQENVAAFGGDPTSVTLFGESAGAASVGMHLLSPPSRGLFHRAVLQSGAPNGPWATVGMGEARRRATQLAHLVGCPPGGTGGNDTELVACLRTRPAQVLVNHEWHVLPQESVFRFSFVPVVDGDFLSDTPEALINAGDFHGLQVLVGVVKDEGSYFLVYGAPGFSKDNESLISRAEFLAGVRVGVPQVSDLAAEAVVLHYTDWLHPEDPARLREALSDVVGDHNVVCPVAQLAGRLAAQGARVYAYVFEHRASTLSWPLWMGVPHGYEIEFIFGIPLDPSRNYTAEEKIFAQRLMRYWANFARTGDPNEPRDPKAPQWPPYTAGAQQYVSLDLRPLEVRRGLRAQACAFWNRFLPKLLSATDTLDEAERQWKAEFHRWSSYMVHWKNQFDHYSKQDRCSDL
# Outline: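 First, recombinant human AChE (50 mU/mL as dispensed) received test compound or DMSO. Second, plates stood 30 min at room temperature. Third, DTNB and acetylthiocholine were added, followed by 10 min at room temperature and colorimetric detection.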
# [2] = target: Acetylcholinesterase (Homo sapiens) (UniProt P22303); assay: Acetylcholinesterase (AChE) small molecule antagonists: fluorescence cell-based qHTS assay (AID 1347398; calls by dose curve; also: nearly all actives have a fitted effect of over 50% in size); conditions: Potency: AChE activity
# Outline: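 Homogeneous quantitative HTS format. SH-SY5Y cells seeded at 2,000 per well settle overnight at 37 C. Compound pretreatment runs 30 min (37 C, 5% CO2); substrate/probe mix then reacts 40 min at RT before reading 490/520 nm.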
# [3] = target: Acetylcholinesterase (Homo sapiens) (UniProt P22303); assay: Acetylcholinesterase (AChE) small molecule antagonists: enzyme-based qHTS assay with human liver microsomes (AID 1347399; calls by dose curve; also: nearly all actives have a fitted effect of over 60% in size); conditions: Potency: qHTS inhibition
# Outline: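 Recombinant human AChE (50 mU/mL in the enzyme mix) and human liver microsomes (0.25 mg/mL final) were preincubated with compound and NADPH (0.25 mg/mL final) for 30 min at 37 C. Acetylthiocholine/DTNB was then added; thiocholine was read colorimetrically after 10 min at room temperature.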
# [4] = target: Cytochrome P450 2D6 (Homo sapiens) (UniProt P10635); assay: Cytochrome P450 Family 2 Subfamily D Member 6 (CYP2D6) small molecule antagonists: luciferase reporter qHTS assay (AID 1671196); also: nearly all actives have a fitted effect of over 50% in size; also: potency is read from the fitted curve at half-maximal effect
# Sequence of Cytochrome P450 2D6 (Homo sapiens) (P10635 whole entry, looked up): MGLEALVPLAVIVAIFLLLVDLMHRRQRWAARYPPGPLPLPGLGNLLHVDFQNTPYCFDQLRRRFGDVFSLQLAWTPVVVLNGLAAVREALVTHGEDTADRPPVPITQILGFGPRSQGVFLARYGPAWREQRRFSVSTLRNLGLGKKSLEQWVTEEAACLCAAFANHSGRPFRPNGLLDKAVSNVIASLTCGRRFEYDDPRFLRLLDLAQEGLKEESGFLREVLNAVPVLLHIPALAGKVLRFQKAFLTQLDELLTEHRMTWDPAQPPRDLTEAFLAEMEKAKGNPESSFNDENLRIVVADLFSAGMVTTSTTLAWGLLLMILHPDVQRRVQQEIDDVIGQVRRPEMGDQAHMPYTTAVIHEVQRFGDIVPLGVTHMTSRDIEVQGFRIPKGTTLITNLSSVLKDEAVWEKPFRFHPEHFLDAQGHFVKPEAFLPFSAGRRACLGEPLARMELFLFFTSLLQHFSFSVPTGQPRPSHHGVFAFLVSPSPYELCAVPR
# Outline: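 Chemicals tested for interference with CYP2D6 activity; proluciferin substrate, NADPH regeneration, 1 h at room temperature, luminescent detection.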
# [5] = target: Cytochrome P450 2C9 (Homo sapiens) (UniProt P11712); assay: Cytochrome P450 Family 2 Subfamily C Member 9 (CYP2C9) small molecule antagonists: luciferase reporter qHTS assay (AID 1671198); also: nearly all actives have a fitted effect of over 50% in size; also: potency is read from the fitted curve at half-maximal effect
# Sequence of Cytochrome P450 2C9 (Homo sapiens) (P11712 whole entry, looked up): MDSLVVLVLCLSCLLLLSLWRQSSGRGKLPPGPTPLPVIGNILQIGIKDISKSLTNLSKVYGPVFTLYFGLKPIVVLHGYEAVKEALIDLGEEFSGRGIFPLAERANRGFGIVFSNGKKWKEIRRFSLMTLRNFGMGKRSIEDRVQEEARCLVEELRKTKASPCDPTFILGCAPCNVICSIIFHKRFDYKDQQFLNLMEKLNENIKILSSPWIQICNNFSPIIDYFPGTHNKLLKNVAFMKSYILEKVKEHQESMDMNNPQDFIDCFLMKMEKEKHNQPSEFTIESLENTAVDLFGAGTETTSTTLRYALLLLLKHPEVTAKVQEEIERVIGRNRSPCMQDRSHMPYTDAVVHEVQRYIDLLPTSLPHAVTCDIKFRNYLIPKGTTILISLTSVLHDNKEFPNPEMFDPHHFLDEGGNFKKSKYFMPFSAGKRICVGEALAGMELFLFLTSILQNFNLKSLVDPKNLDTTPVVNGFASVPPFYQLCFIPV
# Outline: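 Enzyme-substrate mix preincubated with compound 10 min at room temperature; reaction started with NADPH regeneration solution, 1 h 37C. Luminescent luciferin product read after 20 min detection reagent.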
# [6] = target: Cytochrome P450 1A2 (Homo sapiens) (UniProt P05177); assay: Cytochrome P450 Family 1 Subfamily A Member 2 (CYP1A2) small molecule antagonists: luciferase reporter qHTS assay (AID 1671199); also: nearly all actives have a fitted effect of over 50% in size; also: potency is read from the fitted curve at half-maximal effect
# Sequence of Cytochrome P450 1A2 (Homo sapiens) (P05177 whole entry, looked up): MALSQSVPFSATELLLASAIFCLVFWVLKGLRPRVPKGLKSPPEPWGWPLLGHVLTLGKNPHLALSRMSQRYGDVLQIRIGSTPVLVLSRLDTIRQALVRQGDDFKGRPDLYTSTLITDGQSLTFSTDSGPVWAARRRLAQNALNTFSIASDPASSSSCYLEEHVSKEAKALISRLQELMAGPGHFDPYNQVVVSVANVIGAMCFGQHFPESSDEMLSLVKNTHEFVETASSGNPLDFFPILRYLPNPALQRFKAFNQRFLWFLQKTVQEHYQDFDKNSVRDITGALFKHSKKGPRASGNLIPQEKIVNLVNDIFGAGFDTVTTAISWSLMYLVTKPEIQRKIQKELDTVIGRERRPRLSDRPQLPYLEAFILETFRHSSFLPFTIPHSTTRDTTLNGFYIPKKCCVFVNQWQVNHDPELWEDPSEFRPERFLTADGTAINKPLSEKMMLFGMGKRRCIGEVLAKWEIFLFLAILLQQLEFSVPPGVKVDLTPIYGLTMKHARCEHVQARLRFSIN
# Outline: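 Read-out is luminescence from luciferin detection reagent (20 min) proportional to CYP1A2 activity; compounds in DMSO preincubated 10 min with enzyme and proluciferin substrate, then NADPH regeneration solution, 1 h, room temperature.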
# [7] = target: Voltage-gated inwardly rectifying potassium channel KCNH2 (Homo sapiens) (UniProt Q12809); assay: Human Ether-a-go-go-Related Gene (hERG) channel small molecule antagonists: fluorescence cell-based qHTS assay (AID 1671200); also: nearly all actives have a fitted effect of over 50% in size; also: potency is read from the fitted curve at half-maximal effect
# Sequence of Voltage-gated inwardly rectifying potassium channel KCNH2 (Homo sapiens) (Q12809 whole entry, looked up): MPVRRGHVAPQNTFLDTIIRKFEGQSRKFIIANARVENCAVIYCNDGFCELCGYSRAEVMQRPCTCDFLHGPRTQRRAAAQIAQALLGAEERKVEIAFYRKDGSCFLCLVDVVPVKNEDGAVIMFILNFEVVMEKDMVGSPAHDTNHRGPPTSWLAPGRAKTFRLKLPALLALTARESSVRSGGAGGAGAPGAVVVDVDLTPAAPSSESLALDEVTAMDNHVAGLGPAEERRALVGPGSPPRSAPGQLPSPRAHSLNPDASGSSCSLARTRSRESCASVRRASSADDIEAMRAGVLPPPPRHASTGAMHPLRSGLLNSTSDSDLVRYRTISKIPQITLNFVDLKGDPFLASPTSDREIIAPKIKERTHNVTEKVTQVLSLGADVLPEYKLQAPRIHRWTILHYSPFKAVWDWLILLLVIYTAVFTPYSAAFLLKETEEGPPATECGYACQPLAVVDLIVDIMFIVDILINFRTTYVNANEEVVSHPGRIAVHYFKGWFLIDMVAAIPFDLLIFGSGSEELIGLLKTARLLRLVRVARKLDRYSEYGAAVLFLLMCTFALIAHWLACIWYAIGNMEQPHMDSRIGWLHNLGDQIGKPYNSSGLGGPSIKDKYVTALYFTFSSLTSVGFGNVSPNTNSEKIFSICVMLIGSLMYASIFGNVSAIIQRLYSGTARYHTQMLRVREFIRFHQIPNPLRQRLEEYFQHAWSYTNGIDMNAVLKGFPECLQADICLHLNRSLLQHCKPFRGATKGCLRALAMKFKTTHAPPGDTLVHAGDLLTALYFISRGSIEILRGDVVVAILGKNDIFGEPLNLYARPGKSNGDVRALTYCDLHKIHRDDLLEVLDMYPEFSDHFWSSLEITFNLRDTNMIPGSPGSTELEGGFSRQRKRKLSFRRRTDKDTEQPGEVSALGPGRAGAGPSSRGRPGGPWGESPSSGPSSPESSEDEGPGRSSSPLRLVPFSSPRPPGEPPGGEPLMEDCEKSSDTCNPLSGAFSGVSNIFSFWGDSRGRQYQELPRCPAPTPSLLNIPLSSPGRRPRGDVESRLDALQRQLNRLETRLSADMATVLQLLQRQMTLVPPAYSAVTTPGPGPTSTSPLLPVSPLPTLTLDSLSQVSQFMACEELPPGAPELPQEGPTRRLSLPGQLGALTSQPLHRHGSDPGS
# Outline: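 First, 1000 cells per well are seeded and cultured overnight at 37 C. Next, FluxOR II dye is loaded for 1 h at room temperature, protected from light. After 10 more minutes, stimulus is added and fluorescence is read.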
# [8] = target: Cytochrome P450 2C19 (Homo sapiens) (UniProt P33261); assay: Cytochrome P450 Family 2 Subfamily C Member 19 (CYP2C19) small molecule antagonists: luciferase reporter qHTS assay (AID 1671197); also: nearly all actives have a fitted effect of over 65% in size; also: potency is read from the fitted curve at half-maximal effect
# Sequence of Cytochrome P450 2C19 (Homo sapiens) (P33261 whole entry, looked up): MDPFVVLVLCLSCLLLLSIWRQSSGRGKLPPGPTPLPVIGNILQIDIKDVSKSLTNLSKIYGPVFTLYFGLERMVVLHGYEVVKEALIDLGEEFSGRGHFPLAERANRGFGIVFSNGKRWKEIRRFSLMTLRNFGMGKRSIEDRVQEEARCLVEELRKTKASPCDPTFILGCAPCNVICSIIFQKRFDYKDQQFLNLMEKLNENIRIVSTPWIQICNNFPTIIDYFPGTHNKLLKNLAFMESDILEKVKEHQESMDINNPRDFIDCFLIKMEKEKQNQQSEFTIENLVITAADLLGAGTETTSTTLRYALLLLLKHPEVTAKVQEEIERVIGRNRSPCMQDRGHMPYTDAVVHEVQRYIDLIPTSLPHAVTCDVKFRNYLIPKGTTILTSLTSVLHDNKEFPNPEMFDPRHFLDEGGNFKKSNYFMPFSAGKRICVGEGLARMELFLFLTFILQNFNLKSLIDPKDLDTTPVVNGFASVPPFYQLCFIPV
# Outline: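 P450-Glo CYP2C19 system: enzyme-substrate mix with compound 10 min at room temperature, then NADPH regeneration solution, 1 h at 37C. Proluciferin-to-luciferin conversion detected by luminescence after 20 min with detection reagent; ketoconazole as positive control.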
# [9] = target: Cytochrome P450 3A4 (Homo sapiens) (UniProt P08684); assay: Cytochrome P450 Family 3 Subfamily A Member 4 (CYP3A4) small molecule antagonists: luciferase reporter qHTS assay (AID 1671201); also: nearly all actives have a fitted effect of over 50% in size; also: potency is read from the fitted curve at half-maximal effect
# Sequence of Cytochrome P450 3A4 (Homo sapiens) (P08684 whole entry, looked up): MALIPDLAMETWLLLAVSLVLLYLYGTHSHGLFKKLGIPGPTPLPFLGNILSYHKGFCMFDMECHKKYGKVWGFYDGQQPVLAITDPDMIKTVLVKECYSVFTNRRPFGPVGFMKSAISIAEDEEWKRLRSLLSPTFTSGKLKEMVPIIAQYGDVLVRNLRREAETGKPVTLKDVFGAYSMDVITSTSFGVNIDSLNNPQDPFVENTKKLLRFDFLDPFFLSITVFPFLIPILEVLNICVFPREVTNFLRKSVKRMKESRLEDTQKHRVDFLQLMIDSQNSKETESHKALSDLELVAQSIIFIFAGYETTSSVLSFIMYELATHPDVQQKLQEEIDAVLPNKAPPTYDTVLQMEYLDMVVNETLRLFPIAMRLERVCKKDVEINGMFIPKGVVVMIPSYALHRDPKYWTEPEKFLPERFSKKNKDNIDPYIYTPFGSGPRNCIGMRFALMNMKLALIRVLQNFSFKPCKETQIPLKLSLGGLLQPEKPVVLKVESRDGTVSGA
# Outline: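 Enzyme and proluciferin substrate are mixed with test chemicals for 10 min, then NADPH regeneration system drives turnover for 1 h at room temperature. A detection reagent halts the reaction; luminescence after 20 min gives relative activity.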
SMILES,Potency [1],Potency [2],Potency [3],Potency [4],Potency [5],Potency [6],Potency [7],Potency [8],Potency [9]
CC(CC(C#N)(c1ccccc1)c1ccccc1)N(C)C (configuration not stated),inactive,inactive,inactive,11.2 µM (active),inactive,inactive,27.4 µM (active),,
COC(C)(C)C,inactive,inactive,inactive,inactive,inactive,,,inactive,inactive
ClCCOCOCCCl,inactive,inactive,inactive,inactive,inactive,inactive,inactive,,inactive
CNCC(=O)c1ccc(O)c(O)c1,inactive,inactive,inactive,inactive,inactive,inactive,inactive,,
Cc1cc(C)nc(Nc2ccccc2)n1,inactive,inactive,inactive,inactive,,6.33 µM (active),,79.6 µM (active),
c1coc(-c2nc3ccccc3[nH]2)c1,inactive,inactive,inactive,44.8 µM (active),inactive,7.96 µM (active),inactive,,inactive
C[C@]12CC[C@H]3[C@@H](CCC4=CC(=O)CC[C@@]43C)[C@@H]1CC[C@@H]2C(=O)O,inactive,inactive,inactive,inactive,,inactive,,inactive,inactive
Nc1ccccc1Cl,inactive,inactive,inactive,6.87 µM (active),inactive,,inactive,,inactive
CC(C)CP(=S)(S)CC(C)C,inactive,inactive,inactive,,31.7 µM (active),inactive,inactive,56.4 µM (active),35.6 µM (active)
CNC(=O)N(C)c1nc2ccccc2s1,inactive,inactive,inactive,,39.9 µM (active),2.52 µM (active),inactive,39.9 µM (active),
NC(=S)C(N)=S,inactive,inactive,inactive,71 µM (active),79.6 µM (active),,inactive,,
CC1(C)C(=O)NC(=O)NC1=O,inactive,inactive,inactive,inactive,inactive,35.6 µM (active),,,inactive
C[C@@H]1CN(C2CCC(C#N)(c3ccc(F)cc3)CC2)CC[C@]1(C(=O)O)c1ccccc1 (some centres not stated),inactive,inactive,inactive,1.55 µM (active),inactive,inactive,,,inactive
COc1cc2c(cc1OC)[C@@]13CCN4CC5=CCO[C@H]6CC(=O)N2[C@H]1[C@H]6[C@H]5C[C@H]43,inactive,inactive,inactive,,inactive,inactive,,inactive,
CCC#N,inactive,inactive,inactive,inactive,inactive,,inactive,,inactive
COC(=O)C(c1ccccc1)C1CCCCN1 (configuration not stated),inactive,inactive,inactive,22.5 µM (active),,inactive,inactive,,inactive
